Structures are written as SMILES. The panel holds about 79,000 compounds, 15% with a hit somewhere; the sample as a whole holds those more often. Active and inactive are the calls of the source. Cut-off read from the data, not from the text of the source: active = growth inhibition above about 70%; inactive = the rest.

This test in a line: NCI Yeast Anticancer Drug Screen. Data for the bub3 strain (AID 167). The settings on record: S. cerevisiae bub3 mutant strain, at 33.0 µM, hits give high values. Summed up:
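Mutant yeast screening strain plus compound; vehicle-treated cultures serve as the 0% inhibition reference.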
Regarding `CCCc1cc(C(=O)OCC)cc(CCC)c1O`, the growth inhibition was 63% (inactive).

Consider `CC(C)[N+]([O-])(CCCNc1c2ccccc2nc2cccc([N+](=O)[O-])c12)C(C)C`, for which the growth inhibition is 90% (active).

For the compound `COc1cc2c3c(cccc3c1)C(=O)N(CCN(C)C)C2=O`, the growth inhibition is -10% (inactive).

In the case of `NC(=O)NN=C(CS)CS`, the growth inhibition was 14% (inactive).

Regarding `Cc1ccc(NC(=O)/C(Cl)=C(\Cl)C(=O)O)cc1C`, the growth inhibition was 99% (active).

Take `CCN(CC)CC[n+]1ccc2c(C)c3[nH]c4ccc(O)cc4c3c(C)c2c1`: the growth inhibition was -7% (inactive).

Turning to `CC(CC(C)(C)[N+](C)(C)C)[N+](C)(C)C` (stereo not given), the growth inhibition was -1% (inactive).

Regarding `COc1ccc(OC)c2cc3ccccc3cc12`, the growth inhibition is 33% (inactive).

In the case of `Nc1ncncc1C(C1=C(O)COC1=O)C1=C(O)COC1=O`, the growth inhibition is -2% (inactive).

Turning to `CSC1=NNC(SC)=NN1`, the growth inhibition was 89% (active).

As to `Cc1c(Cl)ccc2c1S(=O)(=O)c1cccc(Cl)c1-2`, the growth inhibition is -10% (inactive).

For the compound `[O-][n+]1c2ccc(O)cc2nc2ccc(Cl)cc21`, the growth inhibition was 41% (inactive).

As to `COc1ccc2ccc3ccccc3c2c1C=O`, the growth inhibition is -2% (inactive).

Consider `Nc1ccc2c(c1)C(=O)c1cccc(N)c1C2=O`, for which the growth inhibition is 72% (active).

As for `O=C(c1ccc(Cl)cc1Cl)C(Cl)Cl`, the growth inhibition is 80% (active).

Consider `COc1cc(C(=O)/C=C/c2ccccc2O)ccc1O`, for which the growth inhibition was 99% (active).

In the case of `O=Cc1cccc2ccc3ccccc3c12`, the growth inhibition was 4% (inactive).

On to `O=C(Nc1ccc(Cl)cc1)OCC#CCCl`, for which the growth inhibition was 3% (inactive).

As for `Cn1ccnc1Oc1ccc(Cl)cc1`, the growth inhibition is 25% (inactive).

Turning to `c1ccc2c(c1)C(=NCCCN1CCCCCC1)c1cccn1-2`, the growth inhibition is 10% (inactive).

For the origin of these results see PubChem BioAssay (NCI).
